# Results as given in article PMC7862700, “An all-to-all approach to the identification of sequence-specific readers for epigenetic DNA modifications on cytosine”.
# Columns and labels:
# Test in all cases: DAPPL (digital affinity profiling via proximity ligation, sequencing); 10 mM Tris-HCl pH 7.5, 50 mM NaCl, 1 mM DTT, 4% glycerol, room temperature, 30 min; GST-TFs on glutathione beads, 16-mer random dsDNA library, 0.1% formaldehyde crosslink after washing; high values mean tight binding
# FLI1 = target: T1, FLI1 (Homo sapiens, UniProt Q01543 1-452); conditions: protein: recombinant; tags: N-terminal GST; dsDNA, one strand shown
# T1 sequence: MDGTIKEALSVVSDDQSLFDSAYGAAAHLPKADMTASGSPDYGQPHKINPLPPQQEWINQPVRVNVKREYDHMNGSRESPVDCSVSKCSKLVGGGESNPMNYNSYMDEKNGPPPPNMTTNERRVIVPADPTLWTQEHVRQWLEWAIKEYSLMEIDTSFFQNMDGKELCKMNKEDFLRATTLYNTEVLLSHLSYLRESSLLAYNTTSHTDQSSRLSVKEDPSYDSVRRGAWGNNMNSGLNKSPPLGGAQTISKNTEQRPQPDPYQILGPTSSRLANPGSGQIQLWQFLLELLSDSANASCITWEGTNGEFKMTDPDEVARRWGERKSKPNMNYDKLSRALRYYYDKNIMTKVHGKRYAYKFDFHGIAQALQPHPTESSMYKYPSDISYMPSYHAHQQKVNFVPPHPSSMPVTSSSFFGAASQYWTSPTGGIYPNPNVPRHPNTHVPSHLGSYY
# How it was run: (§1)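 Binding signal is each hexamer's read frequency for a factor divided by its frequency in the tag-only sample. The factors were GST-fused human transcription factors from yeast, captured on glutathione beads, DNA-barcoded and pooled with that sample. Pools were incubated with 200 nmole of a random double-stranded 16-mer DNA library in Tris/NaCl/DTT/glycerol buffer at room temperature for 30 min, then washed, crosslinked with 0.1% formaldehyde, proximity-ligated with BsaI/T4 ligase (1 h, 37 °C), PCR-amplified and sequenced on an Illumina NextSeq500.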
# ELK1 = target: T2, ELK1 (Homo sapiens, UniProt P19419 1-428); conditions: protein: recombinant; tags: N-terminal GST; dsDNA, one strand shown
# T2 sequence: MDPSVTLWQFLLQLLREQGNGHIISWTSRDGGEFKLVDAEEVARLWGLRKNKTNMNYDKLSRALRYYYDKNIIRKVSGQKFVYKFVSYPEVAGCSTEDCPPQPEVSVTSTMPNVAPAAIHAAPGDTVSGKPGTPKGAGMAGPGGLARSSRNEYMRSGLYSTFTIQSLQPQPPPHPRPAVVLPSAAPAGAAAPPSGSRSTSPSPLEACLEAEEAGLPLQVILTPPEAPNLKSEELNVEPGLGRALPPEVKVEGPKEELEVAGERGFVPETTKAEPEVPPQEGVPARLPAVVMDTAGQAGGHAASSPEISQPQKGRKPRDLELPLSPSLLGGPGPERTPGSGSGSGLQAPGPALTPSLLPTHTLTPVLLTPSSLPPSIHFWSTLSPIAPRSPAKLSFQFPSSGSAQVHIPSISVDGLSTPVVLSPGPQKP
# How it was run: as §1
# GABPA = target: T3, GABPA (Homo sapiens, UniProt Q06546 1-454); conditions: protein: recombinant; tags: N-terminal GST; dsDNA, one strand shown
# T3 sequence: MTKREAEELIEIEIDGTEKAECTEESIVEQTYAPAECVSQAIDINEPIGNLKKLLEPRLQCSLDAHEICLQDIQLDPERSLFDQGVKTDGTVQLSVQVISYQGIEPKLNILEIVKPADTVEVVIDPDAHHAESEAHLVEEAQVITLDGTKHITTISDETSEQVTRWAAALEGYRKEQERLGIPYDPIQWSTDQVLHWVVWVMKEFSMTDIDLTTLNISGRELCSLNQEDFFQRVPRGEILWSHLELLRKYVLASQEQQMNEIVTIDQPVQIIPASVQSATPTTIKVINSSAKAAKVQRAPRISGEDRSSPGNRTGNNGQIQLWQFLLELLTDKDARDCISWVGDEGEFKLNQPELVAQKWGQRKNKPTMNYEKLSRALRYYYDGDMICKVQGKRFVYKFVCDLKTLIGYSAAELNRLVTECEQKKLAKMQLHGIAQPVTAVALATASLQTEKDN
# How it was run: as §1
# ERG = target: T4, ERG (Homo sapiens, UniProt P11308 1-479); conditions: protein: recombinant; tags: N-terminal GST; dsDNA, one strand shown
# T4 sequence: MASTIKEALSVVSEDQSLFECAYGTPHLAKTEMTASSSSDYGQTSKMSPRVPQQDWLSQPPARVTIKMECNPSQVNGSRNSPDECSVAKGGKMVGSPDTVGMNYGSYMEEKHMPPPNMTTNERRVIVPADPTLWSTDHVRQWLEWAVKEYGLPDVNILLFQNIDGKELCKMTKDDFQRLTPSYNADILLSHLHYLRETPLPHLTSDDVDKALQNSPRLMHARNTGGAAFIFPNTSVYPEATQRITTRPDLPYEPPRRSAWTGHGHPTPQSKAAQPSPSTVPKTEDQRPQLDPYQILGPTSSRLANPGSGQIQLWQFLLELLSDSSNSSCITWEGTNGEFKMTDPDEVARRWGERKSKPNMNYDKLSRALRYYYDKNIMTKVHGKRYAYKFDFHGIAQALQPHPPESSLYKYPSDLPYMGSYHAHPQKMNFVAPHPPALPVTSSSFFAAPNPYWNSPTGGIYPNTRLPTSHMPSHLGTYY
# How it was run: as §1
# ELF1 = ELF1 (Homo sapiens, UniProt P32519 1-619); conditions: protein: recombinant; tags: N-terminal GST; dsDNA, one strand shown
# Chain of ELF1 (P32519 whole entry): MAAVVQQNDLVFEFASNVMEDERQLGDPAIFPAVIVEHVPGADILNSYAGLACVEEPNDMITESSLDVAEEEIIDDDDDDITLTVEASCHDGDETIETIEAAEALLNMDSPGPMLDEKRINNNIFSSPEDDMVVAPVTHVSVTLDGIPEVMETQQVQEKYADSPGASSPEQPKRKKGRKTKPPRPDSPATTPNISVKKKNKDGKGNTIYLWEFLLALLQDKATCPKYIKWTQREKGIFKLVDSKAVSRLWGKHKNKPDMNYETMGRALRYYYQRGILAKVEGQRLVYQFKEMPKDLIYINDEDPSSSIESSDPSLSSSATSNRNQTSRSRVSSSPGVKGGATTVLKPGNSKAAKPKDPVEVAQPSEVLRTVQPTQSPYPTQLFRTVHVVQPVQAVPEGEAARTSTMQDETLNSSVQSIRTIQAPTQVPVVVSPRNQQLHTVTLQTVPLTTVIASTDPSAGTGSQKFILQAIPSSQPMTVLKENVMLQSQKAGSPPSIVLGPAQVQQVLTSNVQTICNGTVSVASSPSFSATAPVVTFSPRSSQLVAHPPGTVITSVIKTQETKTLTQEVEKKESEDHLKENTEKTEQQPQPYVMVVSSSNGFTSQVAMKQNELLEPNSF
# How it was run: as §1
# EHF = target: T5, EHF (Homo sapiens, UniProt Q9NZC4 1-300); conditions: protein: recombinant; tags: N-terminal GST; dsDNA, one strand shown
# T5 sequence: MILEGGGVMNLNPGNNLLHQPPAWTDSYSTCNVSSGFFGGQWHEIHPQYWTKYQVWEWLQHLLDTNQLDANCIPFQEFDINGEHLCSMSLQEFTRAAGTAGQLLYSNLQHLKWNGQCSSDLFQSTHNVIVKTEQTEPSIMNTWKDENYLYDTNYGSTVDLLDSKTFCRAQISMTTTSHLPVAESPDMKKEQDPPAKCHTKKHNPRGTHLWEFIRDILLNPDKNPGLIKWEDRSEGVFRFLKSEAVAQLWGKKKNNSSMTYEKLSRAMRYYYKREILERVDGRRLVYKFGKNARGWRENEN
# How it was run: as §1
# SPI1 = SPI1 (Homo sapiens, UniProt P17947 1-270); conditions: protein: recombinant; tags: N-terminal GST; dsDNA, one strand shown
# How it was run: as §1
# SPIB = SPIB (Homo sapiens, UniProt Q01892 1-262); conditions: protein: recombinant; tags: N-terminal GST; dsDNA, one strand shown
# Chain of SPIB (Q01892 whole entry): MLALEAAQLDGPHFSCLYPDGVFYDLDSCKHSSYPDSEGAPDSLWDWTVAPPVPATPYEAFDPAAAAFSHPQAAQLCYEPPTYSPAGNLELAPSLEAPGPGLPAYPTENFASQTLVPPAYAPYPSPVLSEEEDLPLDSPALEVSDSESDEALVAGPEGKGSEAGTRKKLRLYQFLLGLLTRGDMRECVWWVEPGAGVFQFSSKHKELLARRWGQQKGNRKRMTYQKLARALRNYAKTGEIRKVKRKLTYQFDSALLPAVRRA
# How it was run: as §1
# ELK3 = target: T6, ELK3 (Homo sapiens, UniProt P41970 1-407); conditions: protein: recombinant; tags: N-terminal GST; dsDNA, one strand shown
# T6 sequence: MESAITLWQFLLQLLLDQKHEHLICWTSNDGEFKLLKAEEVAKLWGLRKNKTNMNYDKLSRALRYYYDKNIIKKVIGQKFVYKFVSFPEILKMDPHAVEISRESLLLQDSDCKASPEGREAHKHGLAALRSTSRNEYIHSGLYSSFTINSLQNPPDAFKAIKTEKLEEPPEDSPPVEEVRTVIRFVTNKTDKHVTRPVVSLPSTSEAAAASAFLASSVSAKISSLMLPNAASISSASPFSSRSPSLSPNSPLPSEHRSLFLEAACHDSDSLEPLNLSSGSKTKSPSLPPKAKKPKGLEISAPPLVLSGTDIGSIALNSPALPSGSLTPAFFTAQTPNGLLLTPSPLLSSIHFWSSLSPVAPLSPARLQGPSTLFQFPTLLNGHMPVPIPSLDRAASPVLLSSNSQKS
# How it was run: as §1
# FEV = target: T7, FEV (Homo sapiens, UniProt Q99581 1-238); conditions: protein: recombinant; tags: N-terminal GST; dsDNA, one strand shown
# T7 sequence: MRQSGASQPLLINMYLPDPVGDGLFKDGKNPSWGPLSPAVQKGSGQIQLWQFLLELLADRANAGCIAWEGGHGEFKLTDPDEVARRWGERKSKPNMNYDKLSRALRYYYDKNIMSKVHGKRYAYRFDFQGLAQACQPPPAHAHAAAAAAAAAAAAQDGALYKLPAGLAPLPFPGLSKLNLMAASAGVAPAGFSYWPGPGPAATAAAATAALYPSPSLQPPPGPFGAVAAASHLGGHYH
# How it was run: as §1
# ETV5 = ETV5 (Homo sapiens, UniProt P41161 1-510); conditions: protein: recombinant; tags: N-terminal GST; dsDNA, one strand shown
# Chain of ETV5 (P41161 whole entry): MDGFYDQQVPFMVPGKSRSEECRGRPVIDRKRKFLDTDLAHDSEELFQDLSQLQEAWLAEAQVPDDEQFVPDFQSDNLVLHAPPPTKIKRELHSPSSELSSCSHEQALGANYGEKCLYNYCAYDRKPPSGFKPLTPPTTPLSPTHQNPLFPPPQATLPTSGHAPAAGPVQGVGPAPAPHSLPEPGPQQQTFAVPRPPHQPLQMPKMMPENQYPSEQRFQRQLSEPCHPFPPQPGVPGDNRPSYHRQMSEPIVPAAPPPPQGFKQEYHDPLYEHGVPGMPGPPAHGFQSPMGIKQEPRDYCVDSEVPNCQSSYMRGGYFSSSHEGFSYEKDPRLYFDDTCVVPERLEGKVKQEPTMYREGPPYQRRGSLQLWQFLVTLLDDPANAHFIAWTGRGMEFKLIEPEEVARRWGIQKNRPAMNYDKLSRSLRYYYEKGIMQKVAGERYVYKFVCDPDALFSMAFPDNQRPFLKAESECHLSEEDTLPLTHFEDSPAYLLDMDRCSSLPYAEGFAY
# How it was run: as §1
# HSF1 = HSF1 (Homo sapiens, UniProt Q00613 1-529); conditions: protein: recombinant; tags: N-terminal GST; chain copies: 3; dsDNA, one strand shown
# Chain of HSF1 (Q00613 whole entry): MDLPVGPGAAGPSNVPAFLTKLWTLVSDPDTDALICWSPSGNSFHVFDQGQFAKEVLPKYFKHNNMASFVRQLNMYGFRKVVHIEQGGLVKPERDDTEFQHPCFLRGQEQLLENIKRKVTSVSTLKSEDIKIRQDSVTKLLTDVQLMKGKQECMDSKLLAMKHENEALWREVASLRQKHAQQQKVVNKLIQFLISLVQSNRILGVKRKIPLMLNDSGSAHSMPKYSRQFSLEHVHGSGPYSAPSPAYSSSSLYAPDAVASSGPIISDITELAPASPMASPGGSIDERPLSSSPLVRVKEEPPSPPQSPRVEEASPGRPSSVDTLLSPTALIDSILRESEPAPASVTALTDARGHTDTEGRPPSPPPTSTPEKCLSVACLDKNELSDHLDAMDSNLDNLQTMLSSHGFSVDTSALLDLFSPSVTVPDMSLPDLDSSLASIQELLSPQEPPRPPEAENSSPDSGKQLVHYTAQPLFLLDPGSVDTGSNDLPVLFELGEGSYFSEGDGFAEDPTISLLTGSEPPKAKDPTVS
# How it was run: as §1
# SPIC = target: T8, SPIC (Homo sapiens, UniProt Q8N5J4 1-248); conditions: protein: recombinant; tags: N-terminal GST; dsDNA, one strand shown
# T8 sequence: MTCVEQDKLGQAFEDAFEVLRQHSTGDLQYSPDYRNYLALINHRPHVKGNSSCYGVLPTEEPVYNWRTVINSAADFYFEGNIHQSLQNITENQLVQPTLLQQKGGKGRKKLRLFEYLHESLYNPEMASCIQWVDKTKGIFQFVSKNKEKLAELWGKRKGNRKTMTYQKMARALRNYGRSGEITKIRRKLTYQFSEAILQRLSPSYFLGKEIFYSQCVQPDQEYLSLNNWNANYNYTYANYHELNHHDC
# How it was run: as §1
# ELF4 = ELF4 (Homo sapiens, UniProt Q99607 1-663); conditions: protein: recombinant; tags: N-terminal GST; dsDNA, one strand shown
# Chain of ELF4 (Q99607 whole entry): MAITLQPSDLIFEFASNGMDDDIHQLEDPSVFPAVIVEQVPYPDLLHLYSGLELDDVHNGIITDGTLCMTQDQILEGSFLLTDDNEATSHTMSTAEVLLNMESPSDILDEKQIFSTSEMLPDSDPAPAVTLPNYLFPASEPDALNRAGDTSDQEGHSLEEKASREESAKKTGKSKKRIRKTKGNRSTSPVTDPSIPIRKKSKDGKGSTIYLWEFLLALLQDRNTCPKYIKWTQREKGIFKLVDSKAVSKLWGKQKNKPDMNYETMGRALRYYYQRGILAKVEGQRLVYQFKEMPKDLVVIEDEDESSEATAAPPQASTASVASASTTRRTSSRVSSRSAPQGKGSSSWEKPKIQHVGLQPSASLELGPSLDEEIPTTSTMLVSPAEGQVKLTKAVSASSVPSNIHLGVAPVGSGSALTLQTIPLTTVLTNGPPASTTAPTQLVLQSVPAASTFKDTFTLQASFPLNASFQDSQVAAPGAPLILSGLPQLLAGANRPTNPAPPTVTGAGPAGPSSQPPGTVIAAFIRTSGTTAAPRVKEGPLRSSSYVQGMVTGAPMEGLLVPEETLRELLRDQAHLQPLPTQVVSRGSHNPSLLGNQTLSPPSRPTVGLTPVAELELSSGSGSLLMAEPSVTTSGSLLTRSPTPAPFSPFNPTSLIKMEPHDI
# How it was run: as §1
# ELK4 = target: T9, ELK4 (Homo sapiens, UniProt P28324-2 1-405); conditions: protein: recombinant; tags: N-terminal GST; dsDNA, one strand shown
# T9 sequence: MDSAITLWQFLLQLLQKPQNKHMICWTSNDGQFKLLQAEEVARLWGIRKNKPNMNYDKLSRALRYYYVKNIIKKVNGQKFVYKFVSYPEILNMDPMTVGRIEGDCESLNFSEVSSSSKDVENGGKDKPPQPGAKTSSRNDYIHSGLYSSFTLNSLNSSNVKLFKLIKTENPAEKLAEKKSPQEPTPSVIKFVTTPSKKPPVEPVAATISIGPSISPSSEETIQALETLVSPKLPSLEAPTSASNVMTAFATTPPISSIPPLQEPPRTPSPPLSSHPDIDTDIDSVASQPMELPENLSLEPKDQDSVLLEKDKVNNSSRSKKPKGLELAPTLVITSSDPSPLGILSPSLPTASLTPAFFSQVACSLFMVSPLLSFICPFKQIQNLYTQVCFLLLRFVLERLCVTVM
# How it was run: as §1
# ETV2 = target: T10, ETV2 (Homo sapiens, UniProt O00321 1-342); conditions: protein: recombinant; tags: N-terminal GST; dsDNA, one strand shown
# T10 sequence: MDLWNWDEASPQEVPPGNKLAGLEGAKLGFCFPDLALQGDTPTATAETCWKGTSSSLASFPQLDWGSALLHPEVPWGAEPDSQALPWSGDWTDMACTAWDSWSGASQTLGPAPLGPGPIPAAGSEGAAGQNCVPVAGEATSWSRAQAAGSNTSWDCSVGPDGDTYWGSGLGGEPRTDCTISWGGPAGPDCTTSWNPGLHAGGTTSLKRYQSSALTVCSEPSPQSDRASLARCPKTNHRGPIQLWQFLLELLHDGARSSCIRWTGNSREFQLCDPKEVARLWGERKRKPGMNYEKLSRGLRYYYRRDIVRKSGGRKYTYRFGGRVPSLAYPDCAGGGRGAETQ
# How it was run: as §1
# ELF3 = target: T11, ELF3 (Homo sapiens, UniProt P78545 1-371); conditions: protein: recombinant; tags: N-terminal GST; dsDNA, one strand shown
# T11 sequence: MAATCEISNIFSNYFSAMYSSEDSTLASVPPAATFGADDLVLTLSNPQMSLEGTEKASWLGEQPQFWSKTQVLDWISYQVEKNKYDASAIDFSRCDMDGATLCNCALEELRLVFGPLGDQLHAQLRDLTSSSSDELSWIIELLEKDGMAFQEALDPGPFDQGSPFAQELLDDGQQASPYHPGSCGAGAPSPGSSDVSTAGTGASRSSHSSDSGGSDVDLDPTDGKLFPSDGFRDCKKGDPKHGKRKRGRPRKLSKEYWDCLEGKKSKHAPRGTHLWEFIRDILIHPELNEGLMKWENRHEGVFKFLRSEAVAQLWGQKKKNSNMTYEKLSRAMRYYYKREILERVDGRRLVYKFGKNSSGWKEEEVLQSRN
# How it was run: as §1
# CRX = CRX (Homo sapiens, UniProt O43186 1-299); conditions: protein: recombinant; tags: N-terminal GST; dsDNA, one strand shown
# Chain of CRX (O43186 whole entry): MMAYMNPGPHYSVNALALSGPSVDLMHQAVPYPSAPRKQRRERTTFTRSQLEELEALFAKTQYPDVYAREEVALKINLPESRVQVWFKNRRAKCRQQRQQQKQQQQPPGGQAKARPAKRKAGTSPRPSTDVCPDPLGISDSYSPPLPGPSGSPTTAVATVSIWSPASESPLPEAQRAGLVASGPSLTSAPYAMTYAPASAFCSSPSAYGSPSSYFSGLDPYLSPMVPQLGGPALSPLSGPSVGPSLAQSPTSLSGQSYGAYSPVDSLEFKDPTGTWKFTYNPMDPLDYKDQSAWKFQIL
# How it was run: as §1
# ETV1 = ETV1 (Homo sapiens, UniProt P50549 1-477); conditions: protein: recombinant; tags: N-terminal GST; dsDNA, one strand shown
# Chain of ETV1 (P50549 whole entry): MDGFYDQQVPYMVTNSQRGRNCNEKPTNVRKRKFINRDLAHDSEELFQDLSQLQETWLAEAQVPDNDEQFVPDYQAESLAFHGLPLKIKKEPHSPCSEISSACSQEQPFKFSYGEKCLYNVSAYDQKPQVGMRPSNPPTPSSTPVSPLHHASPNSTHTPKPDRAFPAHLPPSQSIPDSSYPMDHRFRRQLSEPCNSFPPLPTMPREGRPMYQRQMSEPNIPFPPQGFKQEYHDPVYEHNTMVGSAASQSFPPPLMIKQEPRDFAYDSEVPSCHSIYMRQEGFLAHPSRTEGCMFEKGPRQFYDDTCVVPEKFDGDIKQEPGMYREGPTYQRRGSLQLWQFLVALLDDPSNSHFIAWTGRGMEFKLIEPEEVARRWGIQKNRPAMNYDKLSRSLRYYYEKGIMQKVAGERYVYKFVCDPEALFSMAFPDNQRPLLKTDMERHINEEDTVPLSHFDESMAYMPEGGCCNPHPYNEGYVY
# How it was run: as §1
sequence,measurement,setting,value
TTCTGT,binding signal,FLI1,"1.26 fold enrichment (6-mer frequency, TF over GST control)"
same,binding signal,ELK1,"1.3 fold enrichment (6-mer frequency, TF over GST control)"
same,binding signal,GABPA,"1.3 fold enrichment (6-mer frequency, TF over GST control)"
same,binding signal,ERG,"1.27 fold enrichment (6-mer frequency, TF over GST control)"
same,binding signal,ELF1,"1.27 fold enrichment (6-mer frequency, TF over GST control)"
same,binding signal,EHF,"1.25 fold enrichment (6-mer frequency, TF over GST control)"
same,binding signal,SPI1,"1.37 fold enrichment (6-mer frequency, TF over GST control)"
same,binding signal,SPIB,"1.22 fold enrichment (6-mer frequency, TF over GST control)"
same,binding signal,ELK3,"1.33 fold enrichment (6-mer frequency, TF over GST control)"
same,binding signal,FEV,"1.27 fold enrichment (6-mer frequency, TF over GST control)"
same,binding signal,ETV5,"1.26 fold enrichment (6-mer frequency, TF over GST control)"
same,binding signal,HSF1,"1.6 fold enrichment (6-mer frequency, TF over GST control)"
same,binding signal,SPIC,"1.41 fold enrichment (6-mer frequency, TF over GST control)"
same,binding signal,ELF4,"1.3 fold enrichment (6-mer frequency, TF over GST control)"
same,binding signal,ELK4,"1.5 fold enrichment (6-mer frequency, TF over GST control)"
same,binding signal,ETV2,"1.35 fold enrichment (6-mer frequency, TF over GST control)"
same,binding signal,ELF3,"1.24 fold enrichment (6-mer frequency, TF over GST control)"
same,binding signal,CRX,"1.31 fold enrichment (6-mer frequency, TF over GST control)"
same,binding signal,ETV1,"1.32 fold enrichment (6-mer frequency, TF over GST control)"
